# Experimental data taken from the supplement of paper PMC10981050.
# Several values for one entry are separate records, joined by “and”; a condition that tells them apart may be missing. Equal values may be shown once.
# Experiments:
# Assay in all cases: cell viability relative to vehicle control; higher = less cytotoxic
# Conditions in all cases: 10 µM
# K562 = test system: K562
# Procedure, shortened: (§1)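 CRISPR-edited mutant clones and isogenic wild-type clones from four leukaemia lines were screened against Selleck bioactive, kinase and epigenetic probe libraries, with identity-inconsistent compounds excluded. Each compound was acoustically dispensed at a single 10 µM dose into 384-well plates holding 2000 cells in 50 µL medium per well. After 48 h the supernatant was removed and CellTiter-Glo luminescence was read. Viability was expressed as percent of the on-plate vehicle control and analysed in Genedata Screener.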
# MARIMO = test system: MARIMO
# Procedure, shortened: as §1
# MOLM14 = test system: MOLM14
# Procedure, shortened: as §1
# OCI-AML2 = test system: OCI-AML2
# Procedure, shortened: as §1
SMILES,cell viability (K562; SRSF2 genotype: SRSF2 P95H/wt),cell viability (K562; SRSF2 genotype: SRSF2 wt/wt) [%],cell viability (MARIMO; SRSF2 genotype: SRSF2 P95H/wt) [%],cell viability (MARIMO; SRSF2 genotype: SRSF2 wt/wt) [%],cell viability (MOLM14; SRSF2 genotype: SRSF2 P95H/wt) [%],cell viability (MOLM14; SRSF2 genotype: SRSF2 wt/wt) [%],cell viability (OCI-AML2; SRSF2 genotype: P95H/wt) [%],cell viability (OCI-AML2; SRSF2 genotype: wt/wt) [%]
C[C@H]1CC[C@@H]2N(C1)C[C@H]1[C@@H]3C[C@H]4[C@@H](CC(=O)[C@H]5C[C@@H](O)CC[C@@]54C)[C@@H]3CC[C@H]1[C@]2(C)O [Imperialine],112% and 97.8%,109,103,101,105,106,101,107
O=C(CBr)N1CC([N+](=O)[O-])([N+](=O)[O-])C1,86.2% and 82.7%,81.4,85.5,101,88.6,88.7,94.3,114
CCOc1ccccc1-n1c(C(C)N2CCN(C(=O)COc3ccc(Cl)cc3)CC2)nc2ccccc2c1=O (configuration not stated) [Erastin],–,63,21.1,38.8,6.91,3.65,0.65,12.4
CCCN1CCO[C@@H]2c3cc(O)ccc3OC[C@H]21,98% and 95.8%,92.6,97.5,97,104,101,96.5,93.2
Cc1cc2c(C(C)C)c(O)c(O)c(C=O)c2c(O)c1-c1c(C)cc2c(C(C)C)c(O)c(O)c(C=O)c2c1O,2.58% and 2.65%,13.3,11.7,15.4,0.51,1.24,0.59,1.12
O=c1[nH]c2ccccc2n1C1CCN(Cc2ccc(-c3[nH]c4cc5ncnc5cc4nc3-c3ccccc3)cc2)CC1,56.9% and 65.9%,61.7,66.5,76.2,53.6,43.6,48.8,47.9
CC(C)[C@]12O[C@H]1[C@@H]1O[C@@]13[C@@]1(C)CCC4=C(COC4=O)[C@@H]1C[C@@H]1O[C@@]13C2=O [Triptonide],5.3% and 13.3%,8.48,12.8,5.79,2.66,0.71,5.01,15.2
O=c1[nH]c2ccc(Cl)cc2c(N[C@@H]2CN3CCC2CC3)c1-c1nc2ccccc2[nH]1,2.58% and 2.45%,0.48,0.55,0.36,0.07,-0.01,0.04,0.75
CC[C@H]1CN2CC[C@H]1C[C@H]2[C@H](O)c1ccnc2ccc(OC)cc12 [Hydroquinine],102% and 101%,103,97.5,111,87.8,106,100,110
COc1ccc(C=O)cc1O [Isovanillin],105% and 103%,103,108,108,106,101,104,98.2
c1c2c(cc3c1OCO3)-c1cc3ccc4c(c3c[n+]1CC2)OCO4 [Coptisine chloride],83.7% and 89.7%,84.2,95.4,99.8,96.2,94.3,84.5,91.7
